In all, about 310,000 compounds went through this assay and about 18,000 (5.8%) were called active. Another 22% or so got no clear call; they are omitted. The list comes from a sample in which actives are over-represented; it also holds similar structures and randomly drawn compounds. Unmarked numbers belong to inactive results. Calls follow the shape of the dose curve; as a rule, active = well fitted inhibition curve with a large enough effect; inconclusive = small, poorly fitted or top-dose-only effect, or another doubt; inactive = no such curve, though single readings can be large or run the other way. Non-standard residues stand in square brackets, D forms with d. Residues, ends and D or L forms follow the SMILES beside them. *: point of attachment. PhAc = O=C(Cc1ccccc1)*
Test: Primary qHTS for delayed death inhibitors of the malarial parasite plastid, 48 hour incubation
Conditions: P. falciparum luciferase growth in erythrocytes; series mostly up to 28.7 µM; activity change, negative = inhibition: at the top concentration
Procedure, shortened: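 First compound was added to culture medium, then infected red cells at 0.1% parasitemia and 2% hematocrit (final). After incubation at 37 C under 5% CO2, luciferase detection reagent was dispensed and light output recorded.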
% is scaled to controls: 0 for no effect and ±100 for the full control effect; potency is read from the fitted curve at half-maximal effect.

| SMILES | activity change, negative = inhibition | Potency |
| --- | --- | --- |
| O=C(NCCN1CCOCC1)c1ccc(/C=C2\Sc3ccccc3N(Cc3ccc(F)cc3)C2=O)cc1 | – | 11.7 µM (active) |
| COc1ccc(CCN=C2SCC(=O)N2Cc2ccccc2)cc1OC | -10.1% | – |
| CCC(=O)Nc1nc2ccccc2n1Cc1ccccc1C | – | 1.47 µM (active) |
| O=C(Cc1cccs1)NCc1cccc(C(F)(F)F)c1 | 0.71% [at 0.00184 µM] | – |
| CCOc1ccc2c(c1)c(=O)c(S(=O)(=O)c1ccc(C)cc1)cn2CC | 3.55% | – |
| Cc1cc(OCCCN2CCN(Cc3ccccc3)CC2)ccc1[N+](=O)[O-] | 7.77% | – |
| CC(C)CN(CC(C)C)C(=O)CN1c2cccc3cccc(c23)S1(=O)=O | 9.64% | – |
| CC1(C)CCc2nc(SCc3ccccc3)c(C#N)cc2C1 | – | 5.22 µM (active) |
| O=S(=O)(NC1CC1)c1ccc(F)c(F)c1 | 21.7% | – |
| CCN1CCN(c2c(Cl)cccc2NC(=O)c2ccc(Br)o2)CC1 | 0% | – |
| O=C(Nc1ccccc1)C1CCN(C(=O)c2ccc(Br)cc2)CC1 | -23.3% | – |
| COc1ccc(NS(=O)(=O)c2cccc3nsnc23)cc1Cl | -4.88% | – |
| C/C(=N/NC(=O)CN1CCN(S(=O)(=O)c2ccc(Br)cc2)CC1)c1ccncc1 | 0% | – |
| CCCn1nc(NS(=O)(=O)c2ccc(F)cc2)c2cc3ccccc3nc21 | 20.1% | – |
| CCN(CC)CCn1c2c(c(SCC(=O)Nc3nc4ccccc4s3)nc1=O)CCCC2 | -4.88% | – |
| Cc1ccc(-c2noc(C3CCCN(C(=O)c4cccc(Cl)c4)C3)n2)o1 (centres undefined) | 100% | – |
| CC(Sc1nnc(C2CC2)n1C1CC1)C(=O)Nc1ccc(C(N)=O)cc1 (centres undefined) | 5.56% | – |
| Clc1ccc(C[n+]2cc(-c3ccc(Cl)cc3)n3c2CCC3)cc1 | – | 0.828 µM (active) |
| COc1ccc(C)cc1NC(=O)Nc1ccccc1SC | 2.04% | – |
| COc1cc(C(=O)NCc2nnc(SCC(=O)c3ccc(Cl)cc3)o2)cc(OC)c1OC | 7.45% | – |
| CCOc1ccc(NC(=O)c2ccc(NC(=O)C3CCCO3)cc2)cc1 (centres undefined) | 11.7% | – |
| CCOC(=O)c1sc(NC(=O)c2sc(C)nc2C)nc1C | 19.2% | – |
| COc1ccc(-c2ccc3nnc(SCC(=O)Nc4ccc(NC(C)=O)cc4)n3n2)cc1 | 18.1% | – |
| CC(Oc1cc2oc(=O)c3c(c2cc1Cl)CCCC3)C(=O)NCc1ccncc1 (centres undefined) | 15% | – |
| COc1cccc(NC(=O)CSc2nnc(Cc3ccc(OC)c(OC)c3)o2)c1 | 8.6% | – |

| SMILES | activity change, negative = inhibition | Potency |
| --- | --- | --- |
| COc1ccccc1C(=O)NC(CCSC)C(=O)NNC(=O)c1ccccc1C (centres undefined) | 6.75% | – |
| O=C(CCNS(=O)(=O)c1ccc(Br)cc1)NCC1CCCO1 (centres undefined) | 3.4% | – |
| Cc1[nH]c2ccccc2c1C(=O)CN1CC(C)CC(C)C1 (centres undefined) | -1.93% | – |
| CCCc1cc(C(=O)Nc2ccc(Cl)cn2)cs1 | 274% | – |
| COCCN1CCn2c(nc3cc(NS(C)(=O)=O)ccc32)C1 | 30.5% | – |
| Cc1cc(C)n2nc(C(=O)OC(C)C(=O)c3cc(C)c(C)cc3C)nc2n1 (centres undefined) | 11.2% | – |
| COc1ccc(S(=O)(=O)N(C)CC(=O)NCCCN2CCOCC2)cc1Cl | 21.6% | – |
| O=C(Nc1ccc(S(=O)(=O)N2CCCCC2)cc1)C1CCN(C(=O)c2ccc(F)cc2)CC1 | – | 9.28 µM (active) |
| COc1ccccc1C1SCCN1C(=O)c1ccc([N+](=O)[O-])cc1 (centres undefined) | -5.95% | – |
| CCN(CC)S(=O)(=O)c1cc(C(=O)Nc2cc(S(=O)(=O)N3CCOCC3)ccc2N2CCCC2)ccc1F | – | 7.38 µM (active) |
| Cc1ccc(S(=O)(=O)N(C)CC(=O)NC2CCCC2)cc1 | -26.8% | – |
| CC(C)c1ccc(Cc2nnc(NCCCO)[nH]c2=O)cc1 | -16.3% | – |
| COc1ccc(C(=O)/C=C/c2ccc(OC3CSC3)cc2)cc1 | -13% | – |
| COc1ccc(NS(=O)(=O)c2ccc(NC(C)=O)cc2)cc1OC | -1.61% | – |
| O=C(CCC1CCCC1)N=C1SC2CS(=O)(=O)CC2N1Cc1ccccc1 (centres undefined) | -0.261% | – |
| O=[N+]([O-])c1cc(C(F)(F)F)ccc1NCCc1ccncc1 | -26% | – |
| Cn1ccc(NC(=O)Nc2ccc(Cl)cc2)n1 | 50.8% | – |
| Cc1cc(NC(=O)Nc2c[nH]c(=O)[nH]c2=O)ccc1Br | 44.9% | – |
| CC(=O)NS(=O)(=O)c1ccc2c(c1)Cc1cc(S(=O)(=O)NC(C)=O)ccc1-2 | 20.5% | – |
| COc1cc(C2C3=C(CCCC3=O)OC3=C2C(=O)CCC3)ccc1OCC(=O)Nc1ccccc1 | -26.2% | – |
| CCOC(=O)C1CCN(C(=O)CC2C(=O)N(Cc3ccccc3)C(C)c3nc4ccccc4n32)CC1 (centres undefined) | – | 7.38 µM (active) |
| COc1cccc(-c2coc3cc4oc(=O)c(CC(=O)O)c(C)c4cc23)c1 | -6.56% | – |
| CCN1CCN(C(=O)C2CCCN(S(=O)(=O)c3ccc(OC)c(OC)c3)C2)CC1 (centres undefined) | 4.01% | – |
| CC1CCCCC1NC(=O)c1cc(=O)[nH]c2ccccc12 (centres undefined) | 34.6% | – |
| O=C(OCC(=O)N1CCCCCC1)c1cnc(Cl)c(Cl)c1 | -3.82% | – |

| SMILES | activity change, negative = inhibition | Potency |
| --- | --- | --- |
| O=C(c1ccc(OC2CCN(C/C=C/c3ccc(F)cc3)CC2)cc1)N1CCCCC1 | – | 11.7 µM (active) |
| COc1ccc(OC)c(C(=O)c2ccc(Cl)cc2)c1 | 97.3% | – |
| NC(=O)COc1ccc2c3c(c(=O)oc2c1)CCCCC3 | 25.1% | – |
| CNc1nc(Nc2ccc(C)c(Cl)c2)nc(N)c1[N+](=O)[O-] | 200% | – |
| C=CCOc1cccc(CNCc2cccnc2)c1 | 8.42% | – |
| FC(F)(F)Oc1ccc(NC(=S)NCc2ccccc2)cc1 | 16.6% | – |
| O=C(NC1CCN(Cc2ccccc2)CC1)c1c(F)cccc1F | -5.58% | – |
| NC(=O)c1cc(S(=O)(=O)N2CCCC2)ccc1OCc1ccc(F)cc1 | -18.6% | – |
| CCCC1=Nc2cc(C(=O)NCc3ccco3)ccc2Sc2ccccc21 | – | 4.65 µM (active) |
| COc1ccc(/C=C/C(=O)c2cc(Br)ccc(=O)c2O)cc1 | – | 13.1 µM (active) |
| Cc1ccc(-c2cc(C(F)(F)F)n3ncc(C(=O)N4CCCCC4c4cccnc4)c3n2)cc1 (centres undefined) | – | 1.65 µM (active) |
| CCCCN1C(=O)/C(=C2/Sc3ccc(Cl)cc3N2CC)SC1=S | -9.17% | – |
| CN(C)Cc1ccccc1C1(O)c2ccccc2CSc2ccccc21 (centres undefined) | 0% | – |
| CC(C)C[C@@H](NC(=O)[C@H]1CCCN1C(=O)Cc1ccccc1)C(N)=O (PhAc-[dP]-[dL]-NH2) | 8.09% [at 0.00184 µM] | – |
| COc1ccc(-c2cnc(SCCNC(=O)c3ccc4c(c3)OCO4)[nH]2)cc1 | -5.01% | – |
| COc1ccc(OC)c(NC(=O)C2CCCN2S(=O)(=O)c2cccc3nsnc23)c1 (centres undefined) | 0% | – |
| Cc1cccnc1CCNC(=O)C1CCC(=O)N(Cc2cccc(F)c2)C1 (centres undefined) | 7.78% | – |
| O=C(NCc1ccco1)c1cccn2c(=O)c3c4c(sc3nc12)CCCC4 | -1.75% | – |
| Cn1cccc1/C=N/NC(=O)CNc1cccc2ccccc12 | -2.89% | – |
| CCOc1ccc(S(=O)(=O)Nc2ccc(OC)nc2)cc1 | 8.27% | – |
| O=C(COC(=O)c1cc(=O)[nH]c2ccccc12)NCc1cccc(Cl)c1 | -24.3% | – |
| Cc1cccc(/C=N/NC(=O)CNc2cccc3ccccc23)n1 | 26.1% | – |
| Clc1ccc(Nc2ncnc3c2nnn3Cc2ccccc2)cc1 | -9.13% | – |
| COc1cccc(C2CC(c3cccs3)=NN2C(=O)CSC2=NCCS2)c1OC (centres undefined) | – | 10.4 µM (active) |
| COc1cc(CNc2ncn[nH]2)ccc1OCc1ccccc1C | 17.2% | – |

| SMILES | activity change, negative = inhibition | Potency |
| --- | --- | --- |
| Cc1ccc(C(=O)NCC(=O)O)cc1S(=O)(=O)N1CCCCC1 | 17.3% | – |
| CCc1c(C)nc(SCC(=O)NC2CCCC2)[nH]c1=O | 2.27% | – |
| COc1cc(C(=O)Nc2oc(-c3ccccc3)c(-c3ccccc3)c2C#N)cc(OC)c1OC | 15.7% | – |
| CN1C(=O)[C@H]2[C@@H](C3CC3)N3C(=O)CN(Cc4ccccc4)C(=O)[C@@]3(C)[C@H]2C1=O | 27.4% | – |
| Nc1ccccc1SCc1cc([N+](=O)[O-])cc2c1OCOC2 | 58.4% | – |
| COc1ccc(NS(=O)(=O)c2cc(NC(=O)C3CCCCC3)ccc2N2CCOCC2)cc1 | – | 10.4 µM (active) |
| Cn1nnnc1SCC(=O)Nc1nc2ccccc2s1 | 43.6% | – |
| O=C1C=C(c2ccnc3cc(Cl)ccc23)C[C@@H](c2ccc3c(c2)OCO3)C1 | – | 7.38 µM (active) |
| CCOC(=O)N1CCN(Cc2nnc(-c3ccccc3Cl)o2)CC1 | 0.496% | – |
| CC1CCCCC1NC(=O)CCS(=O)(=O)c1ccc2c(c1)NC(=O)CO2 (centres undefined) | 9.15% | – |
| COc1ccc(S(=O)(=O)N2CCN(C(=S)NCC3CCCO3)CC2)cc1OC (centres undefined) | – | 1.85 µM (active) |
| CC(=O)c1ccc(N2CCN(CC(O)c3ccccc3)CC2)cc1 (centres undefined) | 16.4% | – |
| Cc1ccc2c(c1)C1CN(C)CCC1N2S(=O)(=O)c1ccc(Oc2ccc([N+](=O)[O-])cc2)cc1 (centres undefined) | – | 8.28 µM (active) |
| Cc1cc(C)n(-c2nc(C(F)(F)F)nc3ccccc23)n1 | 31.4% [at 5.75 µM] | – |
| Clc1ccc2nc(-c3ccccc3)nc(C(Cl)Cl)c2c1 | – | 10.4 µM (active) |
| CCOCCn1c(-c2ccccc2)nc2ccccc21 | 0.39% | – |
| COc1cc(OC)cc(-c2c(-c3cccs3)c3cc(-c4ccc(OC)cc4F)ccc3n2C)c1 | – | 13.1 µM (active) |
| CC(OC(=O)/C=C/c1ccccc1)C(=O)Nc1ccc(C(N)=O)cc1 (centres undefined) | -13.2% | – |
| COc1cccc(CNn2cn[nH]c2=S)c1OCc1ccccc1 | – | 10.4 µM (active) |
| CCn1c(C)cc(=O)cc1-c1ccc(Cl)cc1 | -13.4% | – |
| COC(=O)C1=CO[C@@H](O[C@@H]2O[C@H](CO)[C@@H](O)[C@H](O)[C@H]2O)C2C1C[C@H](O)[C@@H]2C (some centres undefined) | 30.8% | – |
| CCOc1ccc(C(=O)Nc2ccc(S(=O)(=O)Nc3cc(C)on3)cc2)cc1 | 5.82% | – |
| CCOC(=O)C1CCCN(S(=O)(=O)c2ccc(-n3cnnn3)c(C)c2)C1 (centres undefined) | -3.15% | – |
| CC(Oc1ccc(F)cc1)C(=O)N1CCN(c2ncccn2)CC1 (centres undefined) | 4.64% | – |

Reference: PubChem BioAssay AID504832 (National Center for Advancing Translational Sciences (NCATS), 2011)
